# Laboratory results reported in the supplement of paper PMC12282887.
# ± gives the standard deviation of the averaged measurements.
# System: E. coli BW25113 marRABp lux reporter
# Assay: promoter activity interaction Z-score (Lux/OD deviation from empty-vector control); higher = stronger promoter induction by the compound
# Procedure: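 E. coli BW25113 (wild type or ΔmarA/ΔsoxS/Δrob) carrying pTU175 luxCDABE promoter reporters was grown in LB in 384-well plates at 37°C with each of 94 compounds at 4 two-fold concentrations, in biological duplicates. Luminescence and OD600 were read every 30 min for 12 h and integrated as AUC over 8 h (0-8 h WT, 1-9 h mutants). Lux AUC was divided by OD AUC; the interaction score is the residual of a Huber robust fit of each promoter against the empty-vector control, then Z-transformed per promoter.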
smiles,measurement,setting,value
CNC[C@H](O)c1ccc(O)c(O)c1 [Adrenalin],promoter activity interaction Z-score,"13.7 µg/ml, genetic background: wild type",0.121 ± 0.2
same,promoter activity interaction Z-score,"13.7 µg/ml, genetic background: ΔmarA",-0.289 ± 0.22
same,promoter activity interaction Z-score,"13.7 µg/ml, genetic background: Δrob",-0.0038 ± 0.073
same,promoter activity interaction Z-score,"13.7 µg/ml, genetic background: ΔsoxS",-0.111 ± 0.21
same,promoter activity interaction Z-score,"27.5 µg/ml, genetic background: wild type",0.38 ± 0.26
same,promoter activity interaction Z-score,"27.5 µg/ml, genetic background: ΔmarA",0.173 ± 0.6
same,promoter activity interaction Z-score,"27.5 µg/ml, genetic background: Δrob",0.209 ± 0.28
same,promoter activity interaction Z-score,"27.5 µg/ml, genetic background: ΔsoxS",0.0712 ± 0.22
same,promoter activity interaction Z-score,"54.9 µg/ml, genetic background: wild type",-0.365 ± 0.31
same,promoter activity interaction Z-score,"54.9 µg/ml, genetic background: ΔmarA",-0.424 ± 0.13
same,promoter activity interaction Z-score,"54.9 µg/ml, genetic background: Δrob",-0.339 ± 0.43
same,promoter activity interaction Z-score,"54.9 µg/ml, genetic background: ΔsoxS",-0.285 ± 0.12
same,promoter activity interaction Z-score,"109.8 µg/ml, genetic background: wild type",-0.142 ± 0.4
same,promoter activity interaction Z-score,"109.8 µg/ml, genetic background: ΔmarA",-0.43 ± 0.15
same,promoter activity interaction Z-score,"109.8 µg/ml, genetic background: Δrob",0.0375 ± 0.16
same,promoter activity interaction Z-score,"109.8 µg/ml, genetic background: ΔsoxS",0.218 ± 0.26
O=C(O)c1ccccc1O [Salicylate],promoter activity interaction Z-score,"17.3 µg/ml, genetic background: wild type",0.135 ± 0.01
same,promoter activity interaction Z-score,"17.3 µg/ml, genetic background: ΔmarA",0.0581 ± 0.22
same,promoter activity interaction Z-score,"17.3 µg/ml, genetic background: Δrob",0.184 ± 0.16
same,promoter activity interaction Z-score,"17.3 µg/ml, genetic background: ΔsoxS",-0.0106 ± 0.075
same,promoter activity interaction Z-score,"34.5 µg/ml, genetic background: wild type",0.214 ± 0.13
same,promoter activity interaction Z-score,"34.5 µg/ml, genetic background: ΔmarA",0.401 ± 0.26
same,promoter activity interaction Z-score,"34.5 µg/ml, genetic background: Δrob",0.526 ± 0.052
same,promoter activity interaction Z-score,"34.5 µg/ml, genetic background: ΔsoxS",0.404 ± 0.12
same,promoter activity interaction Z-score,"69.1 µg/ml, genetic background: wild type",0.771 ± 0.2
same,promoter activity interaction Z-score,"69.1 µg/ml, genetic background: ΔmarA",0.666 ± 0.1
same,promoter activity interaction Z-score,"69.1 µg/ml, genetic background: Δrob",0.852 ± 0.25
same,promoter activity interaction Z-score,"69.1 µg/ml, genetic background: ΔsoxS",0.352 ± 0.1
same,promoter activity interaction Z-score,"138.1 µg/ml, genetic background: wild type",7.4 ± 0.11
same,promoter activity interaction Z-score,"138.1 µg/ml, genetic background: ΔmarA",8.571 ± 0.071
same,promoter activity interaction Z-score,"138.1 µg/ml, genetic background: Δrob",6.24 ± 1.4
same,promoter activity interaction Z-score,"138.1 µg/ml, genetic background: ΔsoxS",6.09 ± 1.6
C[C@H](CCC(=O)O)[C@H]1CC[C@H]2[C@@H]3CC[C@@H]4C[C@H](O)CC[C@]4(C)[C@H]3CC[C@]12C [Lithocholic acid],promoter activity interaction Z-score,"23.5 µg/ml, genetic background: wild type",0.0125 ± 0.049
same,promoter activity interaction Z-score,"23.5 µg/ml, genetic background: ΔmarA",0.215 ± 0.24
same,promoter activity interaction Z-score,"23.5 µg/ml, genetic background: Δrob",0.171 ± 0.16
same,promoter activity interaction Z-score,"23.5 µg/ml, genetic background: ΔsoxS",-0.00159 ± 0.033
same,promoter activity interaction Z-score,"47.1 µg/ml, genetic background: wild type",0.0767 ± 0.14
same,promoter activity interaction Z-score,"47.1 µg/ml, genetic background: ΔmarA",0.199 ± 0.2
same,promoter activity interaction Z-score,"47.1 µg/ml, genetic background: Δrob",0.159 ± 0.08
same,promoter activity interaction Z-score,"47.1 µg/ml, genetic background: ΔsoxS",0.29 ± 0.41
same,promoter activity interaction Z-score,"94.1 µg/ml, genetic background: wild type",-0.14 ± 0.0041
same,promoter activity interaction Z-score,"94.1 µg/ml, genetic background: ΔmarA",-0.0736 ± 0.21
same,promoter activity interaction Z-score,"94.1 µg/ml, genetic background: Δrob",0.0252 ± 0.008
same,promoter activity interaction Z-score,"94.1 µg/ml, genetic background: ΔsoxS",-0.23 ± 0.21
same,promoter activity interaction Z-score,"188.3 µg/ml, genetic background: wild type",-0.189 ± 0.024
same,promoter activity interaction Z-score,"188.3 µg/ml, genetic background: ΔmarA",0.0134 ± 0.26
same,promoter activity interaction Z-score,"188.3 µg/ml, genetic background: Δrob",0.123 ± 0.086
same,promoter activity interaction Z-score,"188.3 µg/ml, genetic background: ΔsoxS",0.0918 ± 0.55
